PubChem BioAssay AID743498 (The Scripps Research Institute Molecular Screening Center, 2014)
A number with no mark means an inactive call. The source made the active and inactive calls.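 Rule for the calls: active = IC50, the dose giving half inhibition, at or below 10 µM; inactive = IC50 above 10 µM.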

Assay: DNA CAG repeat dye-complex inhibitors – biochemical, fluorescence, 5'CAG/3'GTC DNA, powders, MedChem round 1, counter-screen for r(CAG) RNA repeat binder project, late-stage follow-up (AID 743498)
Details: DNA d(CAG) repeat TO-PRO-1 dye displacement

Row | Structure (SMILES) | IC50
1 | N#C/C(=C/c1cn(-c2ccccc2)nc1-c1cccnc1)C(=O)Nc1ccc(C(=O)O)cc1 | 28.6 µM
2 | NS(=O)(=O)c1ccc(NC(=O)/C=C/c2cn(-c3ccccc3)nc2-c2cccc(Cl)c2)cc1 | > 29.9 µM
3 | Cc1c(C(=O)Nc2ccc(S(=O)(=O)Nc3ncccn3)cc2)oc2ccc(F)cc12 | > 29.9 µM
4 | Cc1ccc(-c2nn(-c3ccccc3)cc2/C=C/C(=O)Nc2ccc(S(N)(=O)=O)cc2)cc1 | > 29.9 µM
5 | COC(=O)c1ccc(NC(=O)/C=C/c2cn(CCC#N)nc2-c2ccc(F)cc2)cc1 | > 29.9 µM
6 | CC(=O)NS(=O)(=O)c1ccc(NC(=O)/C=C/c2cn(-c3ccccc3)nc2-c2ccccc2)cc1 | 3.6 µM (active)
7 | COc1ccc(NC(=O)/C=C/c2cn(-c3ccccc3)nc2-c2ccc(OC)cc2)cc1 | > 29.9 µM
8 | O=C(/C=C/c1cn(-c2ccccc2)nc1-c1ccccc1)NCCc1c[nH]c2ccccc12 | > 29.9 µM
9 | O=C(/C=C/c1cn(-c2ccccc2)nc1-c1ccccc1)NCCO | > 29.9 µM
10 | Cc1c(C(=O)Nc2ccc(S(=O)(=O)N(C)Cc3ccccc3)cc2)oc2ccc(F)cc12 | > 29.9 µM
11 | O=C(/C=C/c1cn(-c2ccccc2)nc1-c1ccccc1)NCc1ccccc1 | > 29.9 µM
12 | CNC(=O)Cc1ccc(NC(=O)/C=C/c2cn(-c3ccccc3)nc2-c2ccc(F)cc2)cc1 | > 29.9 µM
13 | O=C(/C=C/c1cn(-c2ccccc2)nc1-c1ccccc1)N1CCN(CC(=O)N2CCCC2)CC1 | > 29.9 µM
14 | Cc1c(C(=O)Nc2ccc(S(=O)(=O)NCCCN3CCOCC3)cc2)oc2ccc(F)cc12 | > 29.9 µM
15 | CCOC(=O)N1CCC(NC(=O)/C=C/c2cn(-c3ccccc3)nc2-c2ccccc2)CC1 | > 29.9 µM
16 | CN1C(=O)/C(=C/c2cn(-c3ccccc3)nc2-c2ccccc2)c2ccccc21 | > 29.9 µM

Row | Structure (SMILES) | IC50
17 | COc1ccc(-c2nn(-c3ccccc3)cc2/C=C/C(=O)Nc2cccc(NC(C)=O)c2)cc1OC | > 29.9 µM
18 | CCN1CCN(C(=O)/C=C/c2cn(-c3ccccc3)nc2-c2ccccc2)CC1 | > 29.9 µM
19 | COc1ccc(-c2nn(-c3ccccc3)cc2/C=C/C(=O)Nc2ccc(C(=O)O)cc2)cc1 | 3.83 µM (active)
20 | O=C(/C=C\c1cn(-c2ccccc2)nc1-c1ccc(F)cc1)Nc1ccc(C(=O)O)cc1 | 4.76 µM (active)
21 | N#C/C(=C/c1cn(Cc2ccccc2)nc1-c1cccnc1)C(=O)Nc1ccc(C(=O)O)cc1 | > 29.9 µM
22 | CN1CCC(N(C)C(=O)/C=C/c2cn(-c3ccccc3)nc2-c2ccccc2)CC1 | > 29.9 µM
23 | CS(=O)(=O)Nc1cc(NC(=O)/C=C/c2cn(-c3ccccc3)nc2-c2ccccc2)ccc1F | 12.2 µM
24 | CN(C)C(=O)C1CCN(C(=O)/C=C/c2cn(-c3ccccc3)nc2-c2ccccc2)CC1 | > 29.9 µM
25 | CN(C)CCCNC(=O)/C=C/c1cn(-c2ccccc2)nc1-c1ccccc1 | > 29.9 µM
26 | O=C(/C=C/c1cn(-c2ccccc2)nc1-c1ccccc1)Nc1cc(S(=O)(=O)N2CCCC2)ccc1Cl | > 29.9 µM
27 | CCN(c1ccccc1)S(=O)(=O)c1ccc(NC(=O)c2oc3ccc(F)cc3c2C)cc1 | > 29.9 µM
28 | CCN(CC)C(=O)/C=C/c1cn(-c2ccccc2)nc1-c1ccccc1 | > 29.9 µM
29 | NC(=O)c1cc(NC(=O)/C=C/c2cn(-c3ccccc3)nc2-c2ccc(F)cc2)c(F)cc1F | > 29.9 µM
30 | Cc1ccc(-c2nn(-c3ccccc3)cc2/C=C/C(=O)Nc2cccc(S(N)(=O)=O)c2)cc1 | > 29.9 µM
31 | O=C(/C=C/c1cn(-c2ccccc2)nc1-c1ccc2ccccc2c1)Nc1ccc(C(=O)O)cc1 | 3.53 µM (active)
